Laboratory results taken from PubChem BioAssay (Tox21).
Results filed as inconclusive are left out. The source made the active and inactive calls. Unless noted, calls follow the shape of the full dose curve.

Assays:
[1] = Nuclear factor erythroid 2-related factor 2/antioxidant responsive element (Nrf2/ARE) small molecule agonists: qHTS cell viability counter screen in human keratinocytes (AID 1919968; active = well fitted curve in the direction sought with a large enough effect in the repeat runs; an effect the other way counts as inactive or inconclusive; also: nearly all actives have a fitted effect of over 55% in size)
How it was run: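 KeratinoSens HaCaT cells, 1,500/well, preincubated 5 h, then exposed to compounds in DMSO for 23 h at 37 C/5% CO2. Viability read as CellTiter-Fluor fluorescence after 1 h, in the same wells as the ARE-luciferase read.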

[2] = Nuclear factor erythroid 2-related factor 2/antioxidant responsive element (Nrf2/ARE) small molecule agonists: luciferase reporter gene qHTS assay in human keratinocytes (AID 1919969); also: nearly all actives have a fitted effect of over 35% in size; also: potency is read from the fitted curve at half-maximal effect
[3] = target: Gonadotropin-releasing hormone receptor (Homo sapiens) (UniProt P30968); test: Human gonadotropin-releasing hormone receptor (GnRHR) small molecule agonists, calcium flux assay in GnRHR-HEK293 cells (AID 1920063); also: nearly all actives have a fitted effect of over 35% in size
Gonadotropin-releasing hormone receptor (Homo sapiens), sequence (P30968 whole entry, looked up): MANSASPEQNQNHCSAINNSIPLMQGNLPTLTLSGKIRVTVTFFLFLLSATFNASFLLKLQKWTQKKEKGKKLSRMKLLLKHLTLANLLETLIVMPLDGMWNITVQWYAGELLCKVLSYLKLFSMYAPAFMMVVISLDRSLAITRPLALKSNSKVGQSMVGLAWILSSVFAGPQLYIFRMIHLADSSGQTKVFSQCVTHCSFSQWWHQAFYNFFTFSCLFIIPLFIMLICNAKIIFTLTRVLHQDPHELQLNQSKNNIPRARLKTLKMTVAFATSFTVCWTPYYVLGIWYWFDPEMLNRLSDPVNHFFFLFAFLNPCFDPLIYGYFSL
How it was run: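 HEK293 cells stably expressing human GnRHR were dye-loaded for 1 h at 37 C. Compound was added in agonist mode and fluorescence (Ex/Em 480/540) recorded kinetically for 3 min. Fifteen concentrations, triplicates.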

[4] = target: KiSS-1 receptor (Homo sapiens) (UniProt Q969F8); test: Human kisspeptin (KISS1R) small molecule agonists, calcium flux assay in KISS1R-HEK293 cells (AID 1920064; active = well fitted curve in the direction sought with a large enough effect in the repeat runs; an effect the other way counts as inactive or inconclusive)
KiSS-1 receptor (Homo sapiens), sequence (Q969F8 whole entry, looked up): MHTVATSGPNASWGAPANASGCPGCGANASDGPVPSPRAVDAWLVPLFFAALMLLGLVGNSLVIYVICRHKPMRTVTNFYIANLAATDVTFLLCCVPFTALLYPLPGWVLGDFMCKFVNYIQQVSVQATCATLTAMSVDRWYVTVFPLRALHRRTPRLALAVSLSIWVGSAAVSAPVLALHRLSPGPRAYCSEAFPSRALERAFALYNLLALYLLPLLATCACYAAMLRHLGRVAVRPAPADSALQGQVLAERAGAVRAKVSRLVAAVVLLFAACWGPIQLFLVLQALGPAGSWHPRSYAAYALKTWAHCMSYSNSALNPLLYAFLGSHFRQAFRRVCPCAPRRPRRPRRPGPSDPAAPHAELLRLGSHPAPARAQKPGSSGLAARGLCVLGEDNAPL
How it was run: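 HEK293 cells stably expressing human KISS1R were loaded with calcium dye for 1 h at 37 C, then given compound; fluorescence (Ex/Em 480/540) was read kinetically for 3 min. Fifteen concentrations, triplicate.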

[5] = G protein-coupled receptor (GPCR) small molecule agonists, calcium flux assay: HEK293 wild type cell line counter screen (AID 1920065)
How it was run: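 Wild-type HEK293 cells plated 18 h, loaded with calcium dye 1 h at 37 C, then compounds added in agonist mode (ATP as positive control). Kinetic fluorescence Ex/Em 480/540 recorded 3 min at 1 sec intervals; 15 concentrations, triplicate.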

[6] = p53 small molecule agonists, cell-based qHTS assay with human liver microsomes: qHTS cell viability counter screen (AID 1963579); also: nearly all actives have a fitted effect of over 45% in size; also: potency is read from the fitted curve at half-maximal effect
How it was run: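 Cytotoxicity counter screen: p53RE-bla, 4,000 cells/well; 5 h settle, 37 C/5% CO2; cpd + HLM 0.5 mg/mL + NADPH 0.5 mg/mL (final); 16 h, 37 C; CellTiter-Glo, 30 min RT, luminescence.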

[7] = p53 small molecule agonists, cell-based qHTS assay with rat liver microsomes: qHTS cell viability counter screen (AID 1963580); also: nearly all actives have a fitted effect of over 45% in size
How it was run: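 p53RE-bla HCT-116 cells were exposed 16 h at 37 C to compounds with rat liver microsomes (0.5 mg/mL) and NADPH (0.5 mg/mL). Viability was measured in the same wells as ATP content by CellTiter-Glo luminescence.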

[8] = p53 small molecule agonists, cell-based qHTS assay: qHTS cell viability counter screen (AID 1963581); also: nearly all actives have a fitted effect of over 45% in size
How it was run: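 p53RE-bla HCT-116 cells, compounds added 5 h after plating and incubated 16 h at 37 C. Cytotoxicity measured in the same wells as intracellular ATP by CellTiter-Glo luminescence after 30 min at room temperature.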

[9] = target: 5-hydroxytryptamine receptor 2A (Homo sapiens) (UniProt P28223); test: 5-hydroxytryptamine receptor 2A (HTR2A) small molecule antagonists, cell-based qHTS assay (AID 1963586); also: nearly all actives have a fitted effect of over 45% in size; also: potency is read from the fitted curve at half-maximal effect
5-hydroxytryptamine receptor 2A (Homo sapiens), sequence (P28223 whole entry, looked up): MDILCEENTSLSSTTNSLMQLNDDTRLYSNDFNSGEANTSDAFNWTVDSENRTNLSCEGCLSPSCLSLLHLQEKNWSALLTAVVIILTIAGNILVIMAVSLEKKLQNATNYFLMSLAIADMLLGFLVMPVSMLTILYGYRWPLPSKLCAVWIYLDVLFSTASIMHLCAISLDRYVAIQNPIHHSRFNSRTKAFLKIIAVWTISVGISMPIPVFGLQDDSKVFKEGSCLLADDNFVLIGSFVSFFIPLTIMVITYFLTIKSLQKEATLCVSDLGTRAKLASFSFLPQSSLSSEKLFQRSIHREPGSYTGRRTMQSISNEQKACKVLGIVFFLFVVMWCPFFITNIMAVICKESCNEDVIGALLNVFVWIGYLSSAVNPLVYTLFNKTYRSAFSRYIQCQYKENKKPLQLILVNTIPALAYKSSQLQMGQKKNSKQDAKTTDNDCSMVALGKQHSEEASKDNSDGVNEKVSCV
How it was run: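 Antagonist-mode intracellular calcium assay: DOI (4 nM) added after 5 min compound pre-incubation at room temperature to dye-loaded HTR2A-CHO cells. Fluorescence followed for 3 min, sampled every second.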

[10] = target: 5-hydroxytryptamine receptor 2A (Homo sapiens) (UniProt P28223); test: 5-hydroxytryptamine receptor 2A (HTR2A) small molecule agonists, cell-based qHTS assay (AID 1963587); also: nearly all actives have a fitted effect of over 30% in size
How it was run: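 CHO cells stably expressing human HTR2A, plated 18 h, loaded with calcium dye 1 h at 37 C. Agonist mode: compounds added and intracellular calcium fluorescence recorded kinetically for 2 min at 1 sec intervals.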

[11] = target: Muscarinic acetylcholine receptor M1 (Homo sapiens) (UniProt P11229); test: Cholinergic receptor muscarinic 1 (CHRM1) small molecule antagonists, cell-based qHTS assay (AID 1963588); also: nearly all actives have a fitted effect of over 40% in size
Muscarinic acetylcholine receptor M1 (Homo sapiens), sequence (P11229 whole entry, looked up): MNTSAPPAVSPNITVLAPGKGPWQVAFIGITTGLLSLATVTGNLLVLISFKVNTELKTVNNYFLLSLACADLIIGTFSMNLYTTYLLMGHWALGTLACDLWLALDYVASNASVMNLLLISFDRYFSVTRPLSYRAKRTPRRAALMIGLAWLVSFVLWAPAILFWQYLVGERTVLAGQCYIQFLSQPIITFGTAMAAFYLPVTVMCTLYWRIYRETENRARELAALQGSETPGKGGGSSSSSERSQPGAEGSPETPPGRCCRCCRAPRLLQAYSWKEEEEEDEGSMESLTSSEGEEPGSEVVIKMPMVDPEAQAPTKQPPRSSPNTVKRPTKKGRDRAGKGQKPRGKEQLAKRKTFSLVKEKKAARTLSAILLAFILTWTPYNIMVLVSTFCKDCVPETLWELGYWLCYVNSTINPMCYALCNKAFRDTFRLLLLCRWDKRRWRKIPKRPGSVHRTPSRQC
How it was run: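 CHRM1-CHO calcium-flux assay, antagonist mode. Cells were seeded 18 h, dye-loaded 1 h at 37 C and given compound for 5 min at RT, then acetylcholine was added at 50nM. FDSS fluorescence was read 3 min; 15 concentrations, three runs.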

[12] = target: Muscarinic acetylcholine receptor M1 (Homo sapiens) (UniProt P11229); test: Cholinergic receptor muscarinic 1 (CHRM1) small molecule agonists, cell-based qHTS assay (AID 1963589); also: nearly all actives have a fitted effect of over 35% in size
How it was run: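 CHO cells stably expressing human CHRM1 were loaded with calcium dye for 1 h at 37 C, then compound was added in agonist mode. Intracellular calcium fluorescence was followed kinetically at 1 s intervals. Fifteen concentrations were tested in three independent runs.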

[13] = cAMP Responsive Elements (CRE) small molecule agonists, cell-based qHTS assay (AID 1963590)
How it was run: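 CRE-bla HEK 293T cells, 2,000/well in DMEM with 10% dialyzed FBS and 25 mM HEPES, pre-incubated 18 h at 37 C, then exposed to compound 3 h at 37 C. Beta-lactamase reporter read with LiveBLAzer B/G FRET substrate after 2 h at room temperature.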

[14] = cAMP Responsive Elements (CRE) small molecule antagonists, cell-based qHTS assay (AID 1963591; active = well fitted inhibition curve with a large enough effect in the signal ratio in the repeat runs, not every such curve was filed as active; the % refers to the signal ratio)
How it was run: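 CRE-bla HEK293T cells plated 18 h, then given compound plus NKH477 at 0.25 uM final for 3 h at 37C. Beta-lactamase reporter read with LiveBLAzer B/G FRET substrate after 2 h at room temperature.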

[15] = target: Beta-2 adrenergic receptor (Homo sapiens) (UniProt P07550); test: Adrenergic beta2 receptor (ADRB2) small molecule antagonists, cell-based qHTS assay (AID 1963592); also: nearly all actives have a fitted effect of over 50% in size; also: potency is read from the fitted curve at half-maximal effect; as to activity change, negative = inhibition: series mostly up to about 92 µM
Beta-2 adrenergic receptor (Homo sapiens), sequence (P07550 whole entry, looked up): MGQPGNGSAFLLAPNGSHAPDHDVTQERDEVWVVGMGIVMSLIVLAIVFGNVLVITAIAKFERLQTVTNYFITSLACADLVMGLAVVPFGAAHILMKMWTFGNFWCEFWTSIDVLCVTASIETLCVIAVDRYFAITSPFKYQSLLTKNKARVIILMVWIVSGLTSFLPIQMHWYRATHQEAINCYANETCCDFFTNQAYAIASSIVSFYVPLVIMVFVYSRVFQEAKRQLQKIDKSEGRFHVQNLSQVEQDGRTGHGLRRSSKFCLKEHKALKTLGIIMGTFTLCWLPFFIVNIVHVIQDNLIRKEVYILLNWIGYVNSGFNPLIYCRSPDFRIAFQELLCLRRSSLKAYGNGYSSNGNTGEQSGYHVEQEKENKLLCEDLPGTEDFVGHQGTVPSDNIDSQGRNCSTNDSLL
How it was run: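 Cells (CHO, stable ADRB2 overexpression) incubated 18-20hr at 37C; compounds added from DMSO; agonist mix (1nM isoproterenol, 100uM IBMX, 25uM Ro-20-1724) added; 0.5hr RT; d2-cAMP and anti-cAMP-cryptate added; 1hr RT; 665/615 nm read.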

[16] = target: D(2) dopamine receptor (Homo sapiens) (UniProt P14416); test: Dopamine D2 receptor (DRD2) small molecule agonists, cell-based qHTS assay (AID 1963594); also: nearly all actives have a fitted effect of over 35% in size
D(2) dopamine receptor (Homo sapiens), sequence (P14416 whole entry, looked up): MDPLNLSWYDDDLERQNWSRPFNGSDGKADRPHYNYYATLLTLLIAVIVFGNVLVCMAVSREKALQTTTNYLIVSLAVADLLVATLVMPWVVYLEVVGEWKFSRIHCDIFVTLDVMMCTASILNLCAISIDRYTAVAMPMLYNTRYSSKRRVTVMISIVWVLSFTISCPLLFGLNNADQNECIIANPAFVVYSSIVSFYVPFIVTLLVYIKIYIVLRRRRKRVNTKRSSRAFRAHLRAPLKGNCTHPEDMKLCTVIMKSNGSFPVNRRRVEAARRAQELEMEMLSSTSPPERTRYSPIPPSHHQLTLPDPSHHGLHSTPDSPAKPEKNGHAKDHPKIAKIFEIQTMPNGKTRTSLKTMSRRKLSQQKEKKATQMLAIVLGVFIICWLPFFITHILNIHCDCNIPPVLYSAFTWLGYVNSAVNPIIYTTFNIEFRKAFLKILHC
How it was run: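 HEK293 cells stably expressing human DRD2, pre-treated with PDE inhibitor Ro20-1724 (0.1 mM final) and compound 10 min at room temperature, then stimulated with NKH477 (200nM […]) for 30 min. cAMP read by HTRF (665/620 nm).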

[17] = target: D(2) dopamine receptor (Homo sapiens) (UniProt P14416); test: Dopamine D2 receptor (DRD2) small molecule antagonists, cell-based qHTS assay (AID 1963595; active = well fitted inhibition curve with a large enough effect in the signal ratio in the repeat runs, with a control signal flat; the % refers to the signal ratio)
How it was run: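 Antagonism was scored as restored cAMP in HEK293-DRD2 cells. These cells were stimulated with 200 nM NKH477 and 12 nM quinpirole for 30 min at room temperature, in the presence of 0.1 mM Ro20-1724.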

[18] = target: Beta-2 adrenergic receptor (Homo sapiens) (UniProt P07550); test: Adrenergic beta2 receptor (ADRB2) small molecule agonists, cell-based qHTS assay (AID 1963593);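 also: CHO cells stably overexpressing human ADRB2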
How it was run: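 CHO cells stably over-expressing ADRB2 were plated overnight at 37C, then dosed with compounds plus a stimulation mix containing 100uM IBMX and 25uM Ro-20-1724 for 0.5hr at room temperature. cAMP was measured by HTRF competition, 1hr.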
% is scaled to controls: 0 for no effect and ±100 for the full control effect.

CCSCC
active: Potency [2] 72.5 µM | Potency [6] 19.3 µM
inactive: Potency [1] | Potency [3] | Potency [4] | Potency [5] | Potency [7] | Potency [8] | Potency [9] | Potency [10] | Potency [11] | Potency [12] | Potency [13] | Potency [14] | Potency [15] | Potency [16] | Potency [17]

CCC(C)(CCC(C)C)C(=O)O (stereo unspecified)
inactive: Potency [1] | Potency [2] | Potency [3] | Potency [4] | Potency [5] | Potency [6] | Potency [7] | Potency [8] | Potency [9] | Potency [10] | Potency [11] | Potency [12] | Potency [13] | Potency [14] | Potency [15] | Potency [16] | Potency [17]

Cc1nc2ccccc2c(=O)o1
inactive: Potency [1] | Potency [2] | Potency [3] | Potency [4] | Potency [5] | Potency [6] | Potency [7] | Potency [8] | Potency [9] | Potency [10] | Potency [11] | Potency [12] | Potency [13] | Potency [14] | Potency [15] | Potency [16] | Potency [17]

Nc1ccc2cc(S(=O)(=O)O)cc(O)c2c1N=Nc1ccccc1C(F)(F)F
inactive: Potency [1] | Potency [2] | Potency [3] | Potency [4] | Potency [5] | Potency [6] | Potency [7] | Potency [8] | Potency [9] | Potency [10] | Potency [11] | Potency [12] | Potency [13] | Potency [14] | Potency [15] | Potency [16] | Potency [17]

C1CCCCCCCCCCC1
inactive: activity change, negative = cytotoxicity [1] 0.761% [at 19 µM] | activity, positive = activation [2] -8.94% [at 19 µM] | activity change [3] -0.293% [at 11.8 µM, stronger effect = higher value] | activation [4] 1.26% [at 15.8 µM] | activation [5] -0.978% [at 11.8 µM] | activity change, negative = cytotoxicity [6] -2.12% [at 13.5 µM] | activity change, negative = cytotoxicity [7] 0.482% [at 13.5 µM] | activity change, negative = cytotoxicity [8] 9.85% [at 13.5 µM] | activity, negative = inhibition [9] -15.5% [at 12.7 µM] | activation [10] -0.851% [at 15.9 µM] | activity, negative = inhibition [11] 10.4% [at 12.6 µM] | activation [12] -0.458% [at 15.8 µM] | activation [13] -0.929% [at 19 µM] | activity change, negative = inhibition [14] -1.59% [at 18.9 µM] | activity change, negative = inhibition [15] 0.327% [at 19 µM] | activation [16] -2.66% [at 19 µM] | activity change, negative = inhibition [17] -0.815% [at 18.9 µM]

CC(C)(C)CC(C)(C)N
inactive: Potency [1] | Potency [2] | Potency [3] | Potency [4] | Potency [5] | Potency [6] | Potency [7] | Potency [8] | Potency [9] | Potency [10] | Potency [11] | Potency [12] | Potency [13] | Potency [14] | Potency [15] | Potency [16] | Potency [17]

COP(=O)(O)OP(=O)(O)OC
active: Potency [2] 24.3 µM
inactive: Potency [1] | Potency [3] | Potency [4] | Potency [5] | Potency [6] | Potency [7] | Potency [8] | Potency [9] | Potency [10] | Potency [11] | Potency [12] | Potency [13] | Potency [14] | Potency [15] | Potency [17]

COc1cccc(CCc2ccccc2OCC(CN(C)C)OC(=O)CCC(=O)O)c1 (stereo unspecified)
active: Potency [9] 7.29 µM | Potency [15] 4.73 µM
inactive: Potency [1] | Potency [2] | Potency [3] | Potency [4] | Potency [5] | Potency [6] | Potency [7] | Potency [8] | Potency [10] | Potency [11] | Potency [12] | Potency [13] | Potency [14] | Potency [17]

CCC(C)COC(C)=O (stereo unspecified)
inactive: Potency [1] | Potency [2] | Potency [3] | Potency [4] | Potency [5] | Potency [6] | Potency [7] | Potency [8] | Potency [9] | Potency [10] | Potency [11] | Potency [12] | Potency [13] | Potency [14] | Potency [15] | Potency [16] | Potency [17]

CCCCN(CCC(=O)OCC)C(C)=O
inactive: Potency [1] | Potency [2] | Potency [3] | Potency [4] | Potency [5] | Potency [6] | Potency [7] | Potency [8] | Potency [9] | Potency [10] | Potency [11] | Potency [12] | Potency [13] | Potency [14] | Potency [18] | Potency [16] | Potency [17]

CC(=O)c1ccccc1[N+](=O)[O-]
inactive: Potency [1] | Potency [2] | Potency [3] | Potency [4] | Potency [5] | Potency [6] | Potency [7] | Potency [8] | Potency [9] | Potency [10] | Potency [11] | Potency [12] | Potency [13] | Potency [14] | Potency [15] | Potency [16] | Potency [17]

Cc1ccc(C(C)C)cc2c(C)ccc1-2
inactive: Potency [1] | Potency [2] | Potency [3] | Potency [4] | Potency [5] | Potency [6] | Potency [7] | Potency [8] | Potency [9] | Potency [10] | Potency [11] | Potency [12] | Potency [13] | Potency [14] | Potency [15] | Potency [16] | Potency [17]

C=C(C)CS(=O)(=O)O
inactive: Potency [1] | Potency [2] | Potency [3] | Potency [4] | Potency [5] | Potency [6] | Potency [7] | Potency [8] | Potency [9] | Potency [10] | Potency [11] | Potency [12] | Potency [13] | Potency [14] | Potency [15] | Potency [16] | Potency [17]

CCCCCCCCNC
inactive: Potency [1] | Potency [2] | Potency [3] | Potency [4] | Potency [5] | Potency [6] | Potency [7] | Potency [8] | Potency [9] | Potency [10] | Potency [11] | Potency [12] | Potency [13] | Potency [14] | Potency [15] | Potency [16] | Potency [17]
